The values below come from PubChem BioAssay (Tox21).

Values without a mark were called inactive. Inconclusive results are not listed. The source made the active and inactive calls. Unless noted, calls follow the shape of the full dose curve.

Test [1] can be described thus: Nuclear factor erythroid 2-related factor 2/antioxidant responsive element (Nrf2/ARE) small molecule agonists: qHTS cell viability counter screen in human keratinocytes (AID 1919968; active = well fitted curve in the direction sought with a large enough effect in the repeat runs; an effect the other way counts as inactive or inconclusive; also: nearly all actives have a fitted effect of over 55% in size; also: potency is read from the fitted curve at half-maximal effect). The procedure, abridged: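 In human HaCaT keratinocytes stably expressing an ARE-driven luciferase, compound exposure lasted 23 h at 37 C under 5% CO2. Viable cells are quantified with a protease-based fluorogenic reagent (CellTiter-Fluor) read 1 h after addition.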
On the technique in general: Quantitative high-throughput screening tests each substance at several concentrations.

Test [2] can be described thus: Nuclear factor erythroid 2-related factor 2/antioxidant responsive element (Nrf2/ARE) small molecule agonists: luciferase reporter gene qHTS assay in human keratinocytes (AID 1919969). Also: nearly all actives have a fitted effect of over 35% in size. Also: potency is read from the fitted curve at half-maximal effect. Background: Reporter assays use an easily measured gene product as a stand-in for the process of interest.
The target of test [3] is Gonadotropin-releasing hormone receptor (Homo sapiens) (UniProt P30968). The test is described as follows: Human gonadotropin-releasing hormone receptor (GnRHR) small molecule agonists, calcium flux assay in GnRHR-HEK293 cells (AID 1920063). Also: nearly all actives have a fitted effect of over 35% in size. The procedure, abridged:
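Intracellular calcium rise is the read-out: engineered human GnRHR HEK293 cells, dye-loaded, are exposed to DMSO-dissolved compounds and fluorescence at Ex/Em 480/540 is tracked for 3 min.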
For orientation: Calcium assays in cells follow changes in intracellular calcium, usually with a dye or a luminescent sensor.

Test [4] concerns the target KiSS-1 receptor (Homo sapiens) (UniProt Q969F8). Briefly: Human kisspeptin (KISS1R) small molecule agonists, calcium flux assay in KISS1R-HEK293 cells (AID 1920064; active = well fitted curve in the direction sought with a large enough effect in the repeat runs; an effect the other way counts as inactive or inconclusive). The procedure, abridged:
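Concentration-response testing used 15 concentrations in triplicate on human KISS1R-expressing HEK293 cells. Calcium-dependent fluorescence (Ex/Em 480/540) was followed kinetically for 3 min after compound transfer.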

Test [5] in a line: G protein-coupled receptor (GPCR) small molecule agonists, calcium flux assay: HEK293 wild type cell line counter screen (AID 1920065). In outline: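 Fluorescence intensity signals activation. After overnight (18 h) culture and a 1 h calcium dye load at 37 C, compounds are added by pin tool and the plate read at 480/540 nm for 3 min in 1 s steps.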
Test [6] is described as follows: p53 small molecule agonists, cell-based qHTS assay with human liver microsomes: qHTS cell viability counter screen (AID 1963579). Also: nearly all actives have a fitted effect of over 45% in size. In outline:
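Metabolic activation used human liver microsomes and NADPH, both 0.5 mg/mL final, over 16 hours at 37 C on p53RE-bla cells (4,000/well). Cytotoxicity measured by CellTiter-Glo luminescence, 30 min at room temperature.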

Test [7] in a line: p53 small molecule agonists, cell-based qHTS assay: qHTS cell viability counter screen (AID 1963581). Also: nearly all actives have a fitted effect of over 45% in size. The procedure, abridged: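 Luminescence from CellTiter-Glo, reflecting ATP content, serves as the cytotoxicity measure; it is taken after the 2 h reporter substrate step in HCT-116 p53RE-bla cells dosed for 16 h at 37 C.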
Test [8] can be described thus: cAMP Responsive Elements (CRE) small molecule agonists, cell-based qHTS assay (AID 1963590). The procedure, abridged:
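Compound exposure lasted 3 h at 37 C/5% CO2 in CRE-bla HEK 293T cells grown in assay medium with 10% dialyzed FBS and 25 mM HEPES. Reporter signal came from LiveBLAzer B/G FRET substrate, 2 h, room temperature.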

Test [9] is described as follows: cAMP Responsive Elements (CRE) small molecule antagonists, cell-based qHTS assay (AID 1963591; active = well fitted inhibition curve with a large enough effect in the signal ratio in the repeat runs, not every such curve was filed as active; the % refers to the signal ratio). The procedure, abridged: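 Stimulation used NKH477 at a final 0.25 uM for 3 h in compound-treated CRE-bla HEK293T cells, seeded 18 h beforehand. Reporter activity was measured with LiveBLAzer B/G FRET substrate after 2 h at room temperature.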
For test [10], the target named is Beta-2 adrenergic receptor (Homo sapiens) (UniProt P07550). The test is described as follows: Adrenergic beta2 receptor (ADRB2) small molecule antagonists, cell-based qHTS assay (AID 1963592). Also: nearly all actives have a fitted effect of over 50% in size. Also: potency is read from the fitted curve at half-maximal effect. As to activity change, negative = inhibition: series mostly up to about 92 µM. In outline: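 Assay format: CHO-ADRB2 cells, 18-20hr seeding at 37C/5% CO2, then compound plus 1nM isoproterenol agonist mix for 0.5hr RT. Homogeneous time-resolved fluorescence cAMP detection after 1hr, expressed as 665/615 nm ratio.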
Sequence of Beta-2 adrenergic receptor (Homo sapiens) (P07550 whole entry, looked up): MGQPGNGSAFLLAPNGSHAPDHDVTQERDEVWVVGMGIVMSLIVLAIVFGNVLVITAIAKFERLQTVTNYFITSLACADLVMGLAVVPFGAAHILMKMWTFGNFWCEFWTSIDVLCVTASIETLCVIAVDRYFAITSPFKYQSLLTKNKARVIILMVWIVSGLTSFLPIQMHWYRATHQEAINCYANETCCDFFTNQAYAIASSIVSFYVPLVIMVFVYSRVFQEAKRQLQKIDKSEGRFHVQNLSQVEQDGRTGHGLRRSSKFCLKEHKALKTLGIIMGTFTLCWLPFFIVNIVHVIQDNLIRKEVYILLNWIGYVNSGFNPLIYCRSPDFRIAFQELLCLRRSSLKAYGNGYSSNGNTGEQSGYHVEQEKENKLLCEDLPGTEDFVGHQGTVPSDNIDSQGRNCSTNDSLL

Test [11] has as its target D(2) dopamine receptor (Homo sapiens) (UniProt P14416). The test is described as follows: Dopamine D2 receptor (DRD2) small molecule agonists, cell-based qHTS assay (AID 1963594). Also: nearly all actives have a fitted effect of over 35% in size. In outline: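 HEK293 cells stably expressing DRD2 were cultured 24 h at 37 C, then given Ro20-1724 (0.1 mM final) and compounds for 10 min at room temperature. NKH477 (200nM) was then added for 30 min. cAMP was read by HTRF.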

For test [12] the target is unchanged. The test is described as follows: Dopamine D2 receptor (DRD2) small molecule antagonists, cell-based qHTS assay (AID 1963595; active = well fitted inhibition curve with a large enough effect in the signal ratio in the repeat runs, with a control signal flat; the % refers to the signal ratio; also: potency is read from the fitted curve at half-maximal effect). The procedure, abridged: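 Antagonist mode in DRD2-HEK293 cells: after compound addition with 0.1 mM Ro20-1724, cells received quinpirole (12 nM) and NKH477 (200 nM) for 30 min at room temperature; HTRF cAMP read after 1 h detection.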

A short description of test [13]: p53 small molecule agonists, cell-based qHTS assay with rat liver microsomes: qHTS cell viability counter screen (AID 1963580). Also: nearly all actives have a fitted effect of over 45% in size. The procedure, abridged:
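Counter screen for cytotoxicity under metabolic activation: rat liver microsomes and NADPH, 0.5 mg/mL final each, added with compounds to p53RE-bla HCT-116 cells; 16 h at 37 C, then ATP luminescence read.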

Test [14] concerns the target 5-hydroxytryptamine receptor 2A (Homo sapiens) (UniProt P28223). The test is described as follows: 5-hydroxytryptamine receptor 2A (HTR2A) small molecule agonists, cell-based qHTS assay (AID 1963587). Also: nearly all actives have a fitted effect of over 30% in size. The procedure, abridged: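 HTR2A-CHO cells, plated 18 h at 37 C/5% CO2, dye-loaded 1 h at 37 C; compounds in DMSO added by pin tool (agonist mode). Intracellular calcium flux read as kinetic fluorescence on FDSS over 2 min at 1 s intervals.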

Test [15] deals with Muscarinic acetylcholine receptor M1 (Homo sapiens) (UniProt P11229). Briefly: Cholinergic receptor muscarinic 1 (CHRM1) small molecule antagonists, cell-based qHTS assay (AID 1963588). Also: nearly all actives have a fitted effect of over 40% in size. The procedure, abridged: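 Compounds were tested at 15 concentrations in three independent runs. Dye-loaded CHRM1-CHO cells were exposed 5 min at room temperature before stimulation by acetylcholine added at 50nM. Intracellular calcium was read kinetically on FDSS for 3 min.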
Sequence of Muscarinic acetylcholine receptor M1 (Homo sapiens) (P11229 whole entry, looked up): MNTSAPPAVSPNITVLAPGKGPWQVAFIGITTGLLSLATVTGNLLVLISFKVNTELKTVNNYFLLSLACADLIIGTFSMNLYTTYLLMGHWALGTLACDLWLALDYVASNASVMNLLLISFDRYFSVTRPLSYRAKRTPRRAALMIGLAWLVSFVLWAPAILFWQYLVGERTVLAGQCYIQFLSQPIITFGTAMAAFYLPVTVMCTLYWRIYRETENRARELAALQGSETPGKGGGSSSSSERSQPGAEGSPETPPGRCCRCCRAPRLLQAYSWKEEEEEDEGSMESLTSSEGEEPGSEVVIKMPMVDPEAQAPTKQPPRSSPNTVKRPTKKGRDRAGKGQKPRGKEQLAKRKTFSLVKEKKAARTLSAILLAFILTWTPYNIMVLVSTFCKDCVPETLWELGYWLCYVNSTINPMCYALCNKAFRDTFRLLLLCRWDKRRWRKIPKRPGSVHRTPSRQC

In test [16] the target is Beta-2 adrenergic receptor (Homo sapiens) (UniProt P07550). Briefly: Adrenergic beta2 receptor (ADRB2) small molecule agonists, cell-based qHTS assay (AID 1963593).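 Also: CHO cells stably overexpressing human ADRB2.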 In outline:
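CHO cells stably over-expressing ADRB2 were plated overnight at 37C, then dosed with compounds plus a stimulation mix containing 100uM IBMX and 25uM Ro-20-1724 for 0.5hr at room temperature. cAMP was measured by HTRF competition, 1hr.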

For test [17], the target named is 5-hydroxytryptamine receptor 2A (Homo sapiens) (UniProt P28223). Briefly: 5-hydroxytryptamine receptor 2A (HTR2A) small molecule antagonists, cell-based qHTS assay (AID 1963586). Also: nearly all actives have a fitted effect of over 45% in size. The procedure, abridged: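 CHO cells stably expressing human HTR2A were plated for 18 h at 37 C, then loaded with calcium dye for 1 h. Compounds were preincubated 5 min at room temperature before DOI (4 nM solution) was added. Kinetic fluorescence was read for 3 min.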
Sequence of 5-hydroxytryptamine receptor 2A (Homo sapiens) (P28223 whole entry, looked up): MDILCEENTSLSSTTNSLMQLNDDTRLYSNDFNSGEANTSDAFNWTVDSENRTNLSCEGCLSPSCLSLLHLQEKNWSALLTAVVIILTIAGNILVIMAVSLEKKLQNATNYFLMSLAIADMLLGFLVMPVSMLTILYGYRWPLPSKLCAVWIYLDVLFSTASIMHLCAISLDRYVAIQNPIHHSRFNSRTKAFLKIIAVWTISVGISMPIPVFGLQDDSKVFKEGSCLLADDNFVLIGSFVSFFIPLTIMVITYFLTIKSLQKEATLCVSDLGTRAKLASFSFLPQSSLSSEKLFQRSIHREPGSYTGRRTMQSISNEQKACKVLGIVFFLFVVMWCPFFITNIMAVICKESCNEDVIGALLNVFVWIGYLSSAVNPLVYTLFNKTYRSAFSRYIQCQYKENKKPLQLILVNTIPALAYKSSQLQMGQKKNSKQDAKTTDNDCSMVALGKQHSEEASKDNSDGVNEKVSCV

Test [18] addresses Muscarinic acetylcholine receptor M1 (Homo sapiens) (UniProt P11229). Briefly: Cholinergic receptor muscarinic 1 (CHRM1) small molecule agonists, cell-based qHTS assay (AID 1963589). Also: nearly all actives have a fitted effect of over 35% in size. In outline: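 Fluorescent calcium dye reports M1 activation in stably transfected CHO cells. Compounds, 15 concentrations, added after 1 h dye loading at 37 C; kinetic reading at 1 sec intervals.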

Test [19] in a line: p53 small molecule agonists, cell-based qHTS assay (AID 1963582; active = well fitted activation curve with a large enough effect in the signal ratio in the repeat runs, not every such curve was filed as active; the % refers to the signal ratio). In outline: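 After plating, p53RE-bla cells sat 5 h in the incubator; compounds or DMSO vehicle were pinned in; a 16 h incubation at 37 C followed; FRET substrate was added and, 2 h later at RT, fluorescence was measured.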
% is scaled to controls: 0 for no effect and ±100 for the full control effect.

Sequence of D(2) dopamine receptor (Homo sapiens) (P14416 whole entry, looked up): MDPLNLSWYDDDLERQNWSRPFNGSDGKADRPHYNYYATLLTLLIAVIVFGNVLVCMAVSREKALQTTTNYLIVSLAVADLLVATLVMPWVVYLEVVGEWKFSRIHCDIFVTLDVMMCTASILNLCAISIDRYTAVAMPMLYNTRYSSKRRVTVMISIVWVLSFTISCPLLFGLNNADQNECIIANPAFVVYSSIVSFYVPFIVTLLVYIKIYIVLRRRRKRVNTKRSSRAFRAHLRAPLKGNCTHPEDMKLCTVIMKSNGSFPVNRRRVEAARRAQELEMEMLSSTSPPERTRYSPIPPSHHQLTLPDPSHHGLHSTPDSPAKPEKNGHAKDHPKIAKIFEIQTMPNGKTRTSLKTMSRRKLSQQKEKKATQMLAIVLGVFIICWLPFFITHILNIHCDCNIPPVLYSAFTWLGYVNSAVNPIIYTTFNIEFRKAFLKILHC
Sequence of Gonadotropin-releasing hormone receptor (Homo sapiens) (P30968 whole entry, looked up): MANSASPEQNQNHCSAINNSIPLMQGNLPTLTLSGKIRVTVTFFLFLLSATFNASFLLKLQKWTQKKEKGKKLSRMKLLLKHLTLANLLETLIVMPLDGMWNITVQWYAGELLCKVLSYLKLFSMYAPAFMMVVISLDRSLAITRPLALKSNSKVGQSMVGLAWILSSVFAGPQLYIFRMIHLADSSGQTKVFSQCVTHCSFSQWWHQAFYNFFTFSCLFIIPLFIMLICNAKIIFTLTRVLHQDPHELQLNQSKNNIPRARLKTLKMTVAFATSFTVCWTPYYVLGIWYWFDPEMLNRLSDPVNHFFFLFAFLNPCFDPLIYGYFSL
Sequence of KiSS-1 receptor (Homo sapiens) (Q969F8 whole entry, looked up): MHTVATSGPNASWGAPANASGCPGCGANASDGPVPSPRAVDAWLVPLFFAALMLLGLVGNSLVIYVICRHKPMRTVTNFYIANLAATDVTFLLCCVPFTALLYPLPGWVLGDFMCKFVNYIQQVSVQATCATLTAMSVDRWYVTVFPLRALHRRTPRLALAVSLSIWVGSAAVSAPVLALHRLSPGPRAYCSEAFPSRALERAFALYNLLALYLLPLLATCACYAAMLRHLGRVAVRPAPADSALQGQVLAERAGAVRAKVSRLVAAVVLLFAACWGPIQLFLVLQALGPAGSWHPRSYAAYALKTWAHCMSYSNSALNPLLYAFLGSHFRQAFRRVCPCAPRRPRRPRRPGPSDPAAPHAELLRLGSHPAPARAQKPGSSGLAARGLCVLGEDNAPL

Turning to `CC(C)CO`, the Potency result in [1], in [2], in [3], in test [4], in [5] and in [6] was “inactive” throughout. Further, the Potency result in test [7], in test [8], in test [9], in test [10], in [11] and in test [12] was “inactive” each time.
Consider `CN1CCC(=C2c3ccccc3Sc3ccccc32)CC1`, for which the Potency entry in [1], in [2], in [3], in test [4], in test [5] and in test [13] was “inactive” in each case. In addition, the Potency result in [7], in test [14], in test [8] and in [11] was “inactive” each time. For the same molecule, the Potency in test [12] was 0.75 µM (active).
For `O=C(O)CN(CCOCCOCCN(CC(=O)O)CC(=O)O)CC(=O)O`, the activity change, negative = cytotoxicity was -7.96% [at 0.349 µM] in [1], -3.51% [at 0.249 µM] in test [13] and -15.2% [at 0.249 µM] in test [7]. For the same molecule, the activity, positive = activation in test [2] is -0.157% [at 0.349 µM]. The activity change in [3] was 0.537% [at 0.217 µM, active compounds read high]. For the same molecule, the activation in test [4] was -1.47% [at 0.29 µM]; in test [5] it was -0.598% [at 0.217 µM]; in [14], -0.693% [at 0.292 µM]; in test [8], -1.26% [at 0.349 µM]; in test [16], 0.525% [at 0.349 µM]. In test [15], the activity, negative = inhibition was -20.9% [at 0.232 µM]. Further, the activity change, negative = inhibition in [9] is 0.383% [at 0.349 µM]; in test [12] it was -1.35% [at 0.348 µM].
As for `CC(C)(COC(=O)c1ccccc1)COC(=O)c1ccccc1`, the Potency entry in test [1], in [2], in [3], in test [4], in test [5] and in test [13] was “inactive” throughout. Also, the Potency entry in test [7], in [17], in [14], in test [18], in test [8] and in test [9] was “inactive” throughout. Further, the Potency entry in test [10], in [11] and in test [12] was “inactive” each time.
With `C=C1CCC2CC1C2(C)C` (configuration not stated), the Potency entry in test [1], in test [2], in test [3], in test [4], in test [5] and in test [13] was “inactive” each time. In addition, the Potency entry in test [7], in test [17], in test [14], in test [15], in [18] and in test [9] was “inactive” each time. Also, the Potency result in test [16] and in test [12] was “inactive” throughout.
In the case of `CCCOc1ccc2c(c1)CC[C@@H]1[C@@H]2CC[C@]2(C)C(OC)CC[C@@H]12` (some centres not stated), the Potency entry in [1], in test [2], in [3], in [4], in [5] and in test [13] was “inactive” in each case. For the same molecule, the Potency result in [7], in test [19], in [17], in test [14], in [15] and in [18] was “inactive” throughout. For the same molecule, the Potency entry in test [8], in test [9], in [10], in test [16] and in test [11] was “inactive” each time.
Take `Clc1ccc(C(Cn2ccnc2)OCc2ccsc2Cl)c(Cl)c1` (configuration not stated): the Potency in test [1] is 8.41 µM (active); in test [2], 10.6 µM (active); in [10] it was 29.8 µM (active). Also, the Potency result in test [3], in [4], in test [5], in test [13], in test [7] and in [17] was “inactive” each time. For the same molecule, the Potency entry in [14], in test [18], in [8], in test [11] and in [12] was “inactive” in each case.
Take `Nc1c[n+](N2CCOCC2)no1`: the Potency entry in test [1], in test [2], in test [3], in [4], in [5] and in test [13] was “inactive” each time. The Potency entry in [7], in [17], in test [14], in test [15], in test [18] and in [8] was “inactive” throughout. Besides, the Potency entry in test [9], in test [10], in [16] and in test [12] was “inactive” in each case.
Regarding `O=C(NO)C1(NS(=O)(=O)c2ccc(Oc3ccc(F)cc3)cc2)CCOCC1`, the Potency result in test [1], in test [2], in test [3], in test [4], in test [5] and in test [13] was “inactive” throughout. For the same molecule, the Potency entry in test [7], in test [17], in test [14], in test [15], in [8] and in test [9] was “inactive” in each case. The Potency result in test [10], in [11] and in test [12] was “inactive” throughout.
